Assay results from PubChem BioAssay (Tox21).
“And” between values parts separate entries of the source, which are not always exact repeats. Equal values may be shown once. Results filed as inconclusive are left out. The source made the active and inactive calls. Calls come from the whole dose curve; as a rule, active = well fitted curve in the direction sought with a large enough effect in the repeat runs; inconclusive = weak or mixed curves; inactive = no such curve, though single readings can be large; an effect the other way counts as inactive or inconclusive.

What was measured:
[1] = qHTS RealTime-Glo MT Cell Viability Assay in HepG2 cells - 40 hour (AID 1224870); note: nearly all actives have a fitted effect of over 50% in size
In short: (§1)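 HepG2 cells mixed with RealTime-Glo MT reagents (NanoLuc plus cell-permeant prosubstrate) were seeded at 600 cells/well, incubated 5 h at 37 C/5% CO2, then pinned with compounds in DMSO; nonlytic luminescence tracked viability during 40 h treatment.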

[2] = A CellTox Green Cytotoxicity Assay to monitor cytotoxicity in HEK293 cells - 40 hour (AID 1224871); note: nearly all actives have a fitted effect of over 45% in size
In short: (§2)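 Seeding of HEK293 cells together with cytotoxicity dye preceded a 5 h incubation at 37 C/5% CO2. Test compounds in DMSO were then added and fluorescence monitored across 40 h.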

[3] = qHTS RealTime-Glo MT Cell Viability Assay in HEK293 cells - 16 hour (AID 1224872); note: top concentration of the series differs between compounds; nearly all actives have a fitted effect of over 50% in size
In short: (§3)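 Luminescence generated by NanoLuc from substrate produced by living HEK293 cells served as the viability signal. Each value reflects the reading at its stated time point during continuous 40 h compound exposure at 37 C.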

[4] = qHTS RealTime-Glo MT Cell Viability Assay in HepG2 cells - 8 hour (AID 1224873); note: nearly all actives have a fitted effect of over 55% in size
In short: as §1

[5] = qHTS RealTime-Glo MT Cell Viability Assay in HEK293 cells - 40 hour (AID 1224874); conditions: RealTime-Glo luminescence; max response: active compounds read low; note: nearly all actives have a fitted effect of over 50% in size
In short: (§4)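 Tox21 screen in HEK293 using RealTime-Glo MT chemistry, with cells and reagent co-dispensed. Luminescence proportional to viable cell number was captured at intervals during 40 h compound exposure at 37 C.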

[6] = A CellTox Green Cytotoxicity Assay to monitor cytotoxicity in HEK293 cells - 24 hour (AID 1224875); note: series mostly up to about 77 µM; nearly all actives have a fitted effect of over 45% in size
In short: as §2

[7] = A CellTox Green Cytotoxicity Assay to monitor cytotoxicity in HepG2 cells - 16 hour (AID 1224876); note: nearly all actives have a fitted effect of over 45% in size
In short: (§5)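 Nonlytic assay: viable cells exclude the dye, so fluorescence scales with cell death. HepG2 at 600 cells/well, compounds added after 5 h, signal read across 40 h.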

[8] = qHTS RealTime-Glo MT Cell Viability Assay in HepG2 cells - 32 hour (AID 1224877); note: nearly all actives have a fitted effect of over 55% in size
In short: (§6)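 Tox21 10K library screened in qHTS format on HepG2 cells carrying RealTime-Glo reagents. Compounds were added after a 5 h preincubation, and the luminescent signal from continuous culture was measured repeatedly during 40 h treatment.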

[9] = A CellTox Green Cytotoxicity Assay to monitor cytotoxicity in HepG2 cells - 24 hour (AID 1224878); note: nearly all actives have a fitted effect of over 45% in size
In short: as §5

[10] = A CellTox Green Cytotoxicity Assay to monitor cytotoxicity in HepG2 cells - 40 hour (AID 1224879); note: nearly all actives have a fitted effect of over 40% in size
In short: as §5

[11] = qHTS RealTime-Glo MT Cell Viability Assay in HEK293 cells - 0 hour (AID 1224880)
In short: as §4

[12] = A CellTox Green Cytotoxicity Assay to monitor cytotoxicity in HEK293 cells - 32 hour (AID 1224881); note: nearly all actives have a fitted effect of over 40% in size
In short: as §2

[13] = A CellTox Green Cytotoxicity Assay to monitor cytotoxicity in HepG2 cells - 0 hour (AID 1224882); note: nearly all actives have a fitted effect of over 35% in size
In short: as §5

[14] = A CellTox Green Cytotoxicity Assay to monitor cytotoxicity in HEK293 cells - 8 hour (AID 1224884); note: nearly all actives have a fitted effect of over 35% in size
In short: as §2

[15] = qHTS RealTime-Glo MT Cell Viability Assay in HepG2 cells - 16 hour (AID 1224885); note: nearly all actives have a fitted effect of over 50% in size
In short: as §6

[16] = qHTS RealTime-Glo MT Cell Viability Assay in HEK293 cells - 24 hour (AID 1224886)
In short: as §3

[17] = qHTS RealTime-Glo MT Cell Viability Assay in HEK293 cells - 8 hour (AID 1224887)
In short: as §4

[18] = A CellTox Green Cytotoxicity Assay to monitor cytotoxicity in HEK293 cells - 16 hour (AID 1224888); note: nearly all actives have a fitted effect of over 35% in size
In short: as §2

[19] = qHTS RealTime-Glo MT Cell Viability Assay in HepG2 cells - 0 hour (AID 1224889); note: nearly all actives have a fitted effect of over 50% in size
In short: as §6

[20] = A CellTox Green Cytotoxicity Assay to monitor cytotoxicity in HepG2 cells - 32 hour (AID 1224883); note: nearly all actives have a fitted effect of over 50% in size
In short: as §5
% is set by controls: 0 for no effect and ±100 for the full control effect.

C/C(=N\NC(=O)Nc1cc(F)cc(F)c1)c1ncccc1C(=O)O
inactive: Potency [1] | Potency [2] | Potency [3] | outcome [4] | max response [5] -7.58% and 0.112% | Potency [6] | Potency [7] | Potency [8] | Potency [9] | Potency [10] | outcome [11] | Potency [12] | outcome [13] | Potency [14] | Potency [15] | Potency [16] | Potency [17] | Potency [18] | outcome [19]

CCCCOC(C)=O
inactive: Potency [1] | Potency [2] | Potency [3] | outcome [4] | max response [5] 8.22% | Potency [6] | Potency [7] | Potency [9] | Potency [10] | outcome [11] | Potency [12] | outcome [13] | Potency [20] | Potency [14] | Potency [16] | Potency [17] | Potency [18] | outcome [19]

CCCCCCC1CCOC1=O (configuration not stated)
inactive: Potency [1] | Potency [2] | Potency [3] | outcome [4] | max response [5] -0.816% | Potency [6] | Potency [7] | Potency [8] | Potency [10] | outcome [11] | outcome [13] | Potency [14] | Potency [16] | Potency [17] | Potency [18] | outcome [19]

CCSC(=O)Cl
inactive: Potency [1] | Potency [2] | Potency [3] | outcome [4] | max response [5] 15.5% | Potency [6] | Potency [7] | Potency [8] | Potency [10] | outcome [11] | outcome [13] | Potency [20] | Potency [14] | Potency [16] | Potency [17] | Potency [18] | outcome [19]

CN(C)CCN(C)C
inactive: Potency [1] | Potency [2] | Potency [3] | outcome [4] | max response [5] 7.83% | Potency [6] | Potency [7] | Potency [8] | Potency [10] | outcome [11] | Potency [12] | outcome [13] | Potency [14] | Potency [15] | Potency [17] | Potency [18] | outcome [19]

COc1cc(CC(C)N)cc(OC)c1OC (configuration not stated)
inactive: Potency [1] | Potency [2] | Potency [3] | outcome [4] | max response [5] -3.07% | Potency [6] | Potency [7] | Potency [8] | Potency [10] | outcome [11] | Potency [12] | outcome [13] | Potency [14] | Potency [15] | Potency [16] | Potency [17] | Potency [18] | outcome [19]

CCCOC(=O)Cc1ccc(OCC(=O)N(CC)CC)c(OC)c1
inactive: Potency [1] | Potency [2] | Potency [3] | outcome [4] | max response [5] -5.19% | Potency [6] | Potency [7] | Potency [8] | Potency [10] | outcome [11] | outcome [13] | Potency [20] | Potency [14] | Potency [15] | Potency [16] | Potency [17] | Potency [18] | outcome [19]

C=CCN1CC[C@]23CCCC[C@H]2[C@H]1Cc1ccc(O)cc13
inactive: Potency [1] | Potency [2] | Potency [3] | outcome [4] | max response [5] 1.5% | Potency [6] | Potency [7] | Potency [8] | Potency [10] | outcome [11] | Potency [12] | outcome [13] | Potency [20] | Potency [14] | Potency [15] | Potency [16] | Potency [17] | Potency [18] | outcome [19]

O=C(O)C(F)(F)C(F)(F)C(F)(F)C(F)(F)C(F)(F)C(F)(F)F
inactive: Potency [1] | Potency [2] | Potency [3] | outcome [4] | max response [5] -16.5% | Potency [6] | Potency [7] | Potency [8] | Potency [10] | outcome [11] | Potency [20] | Potency [14] | Potency [15] | Potency [16] | Potency [17] | Potency [18] | outcome [19]

ClCOCCl
inactive: Potency [1] | Potency [2] | Potency [3] | outcome [4] | max response [5] 12.2% | Potency [6] | Potency [7] | Potency [9] | Potency [10] | outcome [11] | Potency [12] | outcome [13] | Potency [14] | Potency [15] | Potency [16] | Potency [17] | Potency [18] | outcome [19]

CC(C)[C@]12CC(=O)[C@H](C)[C@H]1C2
inactive: Potency [1] | Potency [2] | Potency [3] | outcome [4] | max response [5] -4.49% | Potency [6] | Potency [7] | Potency [9] | Potency [10] | outcome [11] | Potency [12] | outcome [13] | Potency [20] | Potency [14] | Potency [15] | Potency [17] | Potency [18] | outcome [19]

CC(=O)CN(CC(C)=O)N=O
inactive: Potency [1] | Potency [2] | Potency [3] | outcome [4] | max response [5] 5.04% | Potency [6] | Potency [7] | Potency [8] | Potency [10] | outcome [11] | Potency [12] | outcome [13] | Potency [20] | Potency [14] | Potency [15] | Potency [16] | Potency [17] | Potency [18] | outcome [19]

N[C@@H]1C[C@H]1c1ccccc1
inactive: Potency [1] | Potency [2] | Potency [3] | outcome [4] | max response [5] 1.46% | Potency [6] | Potency [7] | Potency [8] | Potency [10] | outcome [11] | Potency [12] | outcome [13] | Potency [20] | Potency [14] | Potency [15] | Potency [16] | Potency [17] | Potency [18] | outcome [19]

OCC(Cl)CCl (configuration not stated)
inactive: Potency [1] | Potency [2] | Potency [3] | outcome [4] | max response [5] -0.453% | Potency [6] | Potency [7] | Potency [8] | Potency [10] | outcome [11] | Potency [12] | outcome [13] | Potency [20] | Potency [14] | Potency [15] | Potency [16] | Potency [17] | Potency [18] | outcome [19]

CC(C)N(Cc1ccccc1)C(=O)C(C)(C)C
inactive: Potency [1] | Potency [2] | Potency [3] | outcome [4] | max response [5] -9.28% | Potency [6] | Potency [7] | Potency [8] | outcome [11] | Potency [12] | outcome [13] | Potency [14] | Potency [15] | Potency [16] | Potency [17] | Potency [18] | outcome [19]

CS(=O)(=O)Cl
inactive: Potency [1] | Potency [2] | Potency [3] | outcome [4] | max response [5] -0.619% | Potency [6] | Potency [7] | Potency [8] | Potency [10] | outcome [11] | Potency [12] | outcome [13] | Potency [14] | Potency [15] | Potency [16] | Potency [17] | Potency [18] | outcome [19]
